Shown are actives, neighbours in structure and some others; about 14% of the full set was active somewhere.
A350 fluor = compounds fluorescent in Alexa 350 spectral region; Compound autofluorescence, 340/450 nm, Alexa 350 dye-equivalents; hits give high values; max dye-equivalent concentration, M; hit rate 11% among 59,000; in the data active means max dye-equivalent concentration above about 10 nM; inconclusive means mostly about 1.1 nM to 9.6 nM
4-MU autofl = 4-MU region autofluorescence | hit rate 11% among 59,000 | compound autofluorescence, 340/450 nm, 4-MU equivalents; hits give high values | max dye-equivalent concentration, M; in the data active means max dye-equivalent concentration above about 10 nM; inconclusive means mostly about 1.1 nM to 9.6 nM
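Intrinsic fluorescence at 340/450 nm (ex/em) was read after 15 min at room temperature in pH 8.0, 100 mM Tris. Each compound concentration expressed as 4-MU-equivalent concentration from a six-point 4-MU standard series on each plate.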
HADH2 inh = HADH2 (human) dehydrogenase inhibition | recombinant HADH2, NADH fluorescence, beta-hydroxybutyryl-CoA | Potency, µM (highest dose often 57.1 µM), hits mostly inhibitors | Q99714 | hit rate 3.4% among 73,000; further: nearly all actives have a fitted effect of over 60% in size
Target sequence (Q99714 whole entry, looked up, one chain of several): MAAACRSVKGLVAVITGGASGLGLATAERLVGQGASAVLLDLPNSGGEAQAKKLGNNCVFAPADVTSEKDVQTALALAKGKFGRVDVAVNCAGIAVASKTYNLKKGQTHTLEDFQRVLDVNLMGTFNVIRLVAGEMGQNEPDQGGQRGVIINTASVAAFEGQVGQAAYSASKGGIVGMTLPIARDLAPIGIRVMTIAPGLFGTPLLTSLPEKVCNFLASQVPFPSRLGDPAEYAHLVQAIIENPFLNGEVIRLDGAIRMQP
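NADH fluorescence (ex 360/em 450 nm) read every 30 s for 4 min; activity taken as last-minus-first time point difference. Enzyme 20 nM, NAD+ 1 mM, beta-hydroxybutyryl-CoA 90 uM, pH 9.0 Tris buffer.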
HSD17B inhib = inhibitors of human HSD17B10 dehydrogenase. hit rate 7.6% among 75,000. recombinant HSD17B10, NADH fluorescence kinetic. Q99714. AID 893. Potency, µM (doses to about 57.1 µM), actives largely listed as inhibitors;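 further: the protocol describes HADH2 (HSD17B10) and not the HSD17B4 of the title; nearly all actives have a fitted effect of over 70% in size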
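Activity followed as NADH fluorescence increase (ex 360, em 450 nm) every 30 seconds for 4 min, using final 90 uM beta-hydroxybutyryl CoA and 1 mM NAD+. Recombinant His-tagged enzyme, 20 nM, pH 9.0 Tris buffer, 15 min compound preincubation.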
CRE-bla Fsk = CRE-bla signaling modulation under forskolin stimulation. AID 662. CHO CRE-bla reporter (cAMP response element driving beta-lactamase), forskolin EC10, beta-lactamase ratio. hit rate 2.5% among 71,000. Potency, µM (titrated, usually from 38.2 µM), usual class: activators; active means well fitted activation curve with a large enough effect in the signal ratio, with a control signal flat, not every such curve was filed as active; inconclusive means small, poorly fitted or top-dose-only effect, or effect the other way, or a change in a side signal; the % refers to the signal ratio
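Modulation of forskolin-driven signalling is measured in CHO cells carrying a CRE-controlled beta-lactamase reporter. Cells are stimulated with EC10 NKH 477 in the presence of titrated compound for 3 h at 37 °C, then loaded with CCF4 for 2 h at room temperature.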
AID923 = qHTS Assay for Allosteric/Competitive Inhibitors of Caspase-1: Spectroscopic Profiling in AFC Spectral Region; hit rate 1.1% among 75,000; AID 923, 2007; Potency, µM (doses to about 57.5 µM), usual class: activators; compound fluorescence, AFC spectral region (405/520 nm)
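Baseline compound fluorescence (AFC region, 405 nm ex/520 nm em) taken from the intercept of kinetic reads with 50 nM caspase-1 and 5 uM Ac-WEHD-AFC; normalized to an on-plate AFC standard curve; compounds titrated up to 57 uM.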
Large screens that a line does not name were inactive; ! = repeats disagree. Unless noted, the call rests on the fitted dose curve; in most records, active means well fitted curve in the direction sought with a large enough effect; inconclusive means small, poorly fitted or top-dose-only effect, or another doubt; inactive means no such curve, though single readings can be large; an effect the other way counts as inactive or inconclusive.

O=S(=O)(c1ccccc1)N1CCC2(CCN(C(c3ccccc3)c3ccccc3)CC2)CC1	none
CCOC(=O)c1cc2c3ccccc3n(CC)c2nc1N	HSD17B inhib 25µM (no result: A350 fluor, 4-MU autofl)
CN(C)c1ccnc(-c2ccccc2C(F)(F)F)n1	HADH2 inh inconclusive, HSD17B inhib inconclusive, CRE-bla Fsk inconclusive
CCOc1ccccc1NC(=O)Cn1cnc2c(nnn2-c2cccc(OC)c2)c1=O	CRE-bla Fsk 13µM (no result: A350 fluor, 4-MU autofl)
Cc1ccc(NC(=O)c2cc(N3CCOCC3)nc3ccccc23)cc1	A350 fluor 1.1e-07M, 4-MU autofl 8.1e-08M (no result: HADH2 inh, HSD17B inhib, CRE-bla Fsk, AID923)
CCOC(=O)c1cnc(-c2ccccc2)nc1N	none
COc1ccc(-c2nc3c(Br)c(N)c(Br)cc3o2)cc1	A350 fluor 5.95e-07M, 4-MU autofl 5.75e-07M (no result: HADH2 inh, HSD17B inhib, CRE-bla Fsk, AID923)
Cc1nn(-c2ccccc2C(=O)O)c(=O)c2ccccc12	CRE-bla Fsk inconclusive
CCCOc1ccc(OCCSc2ncccn2)cc1	A350 fluor 1.1e-06M, 4-MU autofl 9.9e-07M, CRE-bla Fsk inconclusive
Cc1ccccc1-n1nc(C(=O)O)c(C)c(C#N)c1=O	A350 fluor 1.1e-08M, 4-MU autofl inconclusive, HSD17B inhib inconclusive
Cn1c(=O)cnc2cnc(OCc3ccccc3)nc21	none
CCCCOC(=O)Nc1nnc(COc2ccccc2)s1	none (no result: A350 fluor, 4-MU autofl)
c1ccc(Cc2nn3c(Cn4nnc5ccccc54)nnc3s2)cc1	A350 fluor 1.57e-08M, 4-MU autofl 1.35e-08M, HADH2 inh 3.16µM
C/C=C1/C(=O)C[C@H]2[C@@H]3CCC4=CC(=O)CC[C@]4(C)[C@H]3CC[C@]12C	none (no result: A350 fluor, 4-MU autofl)
COc1ccccc1NC(=O)CC1Nc2ccccc2NC1=O (configuration not stated)	CRE-bla Fsk inconclusive
CCOC(=O)c1ccccc1NC(=O)c1cc2sccc2n1C	A350 fluor 4.4e-08M, 4-MU autofl 7.4e-08M, HADH2 inh 25µM, HSD17B inhib 25µM, CRE-bla Fsk inconclusive
O=C(Nc1nnc(-c2ccccc2)o1)NC1CCCCC1	A350 fluor inconclusive, HSD17B inhib 13µM
CO[C@H]1COC(=O)CCC[C@H](C)[C@@H](OC)COC(=O)C/C=C\[C@@H]1C	none (no result: A350 fluor, 4-MU autofl, CRE-bla Fsk)
COCCn1nnnc1C(c1cc2cc(C)ccc2[nH]c1=O)N1CCN(C2CCCCC2)CC1 (configuration not stated)	A350 fluor 1.1e-07M, 4-MU autofl 8.2e-08M, HSD17B inhib inconclusive
CN(C)C(=O)c1ccc(-c2nc(Nc3ccc(F)cc3)c3ccccc3n2)cc1	A350 fluor inconclusive, 4-MU autofl inconclusive, HSD17B inhib inconclusive, CRE-bla Fsk 4µM
O=C(CC1CCS(=O)(=O)C1)Nc1ccc[nH]c1=O (configuration not stated)	A350 fluor 2e-07M, 4-MU autofl 2.4e-07M, HSD17B inhib 25µM, CRE-bla Fsk inconclusive
COc1ccc(Cn2nnnc2CN(Cc2cc3cc(C)ccc3[nH]c2=O)C2CCCC2)cc1	none
CCCS(=O)(=O)N1CCCC(C(=O)N2CCN(c3ccccn3)CC2)C1 (configuration not stated)	HSD17B inhib 25µM
Cn1c(=O)c2c(SCC(=O)N3CCN(c4ccccc4)CC3)nc(C3CC3)nc2n(C)c1=O	HSD17B inhib 32µM (no result: A350 fluor, 4-MU autofl)
Cc1ccc(C)o1	none (no result: A350 fluor, 4-MU autofl)
CCCCN1CC(O)=C(c2nc3ccccc3[nH]2)C1=N	A350 fluor 1.6e-07M, 4-MU autofl 1.6e-07M, CRE-bla Fsk inconclusive
COc1ccc(O[C@H]2C=C[C@@H](c3ccccc3)O[C@H]2CO/N=C\C[C@@H]2C=C[C@H](OC(C)=O)[C@H](COC(C)=O)O2)cc1	none (no result: A350 fluor, 4-MU autofl, CRE-bla Fsk)
